Test results from PubChem BioAssay AID1159580 (chemical genetic matrix, 2015).
Out of some 5,500 compounds screened, about 2,000 (36%) were called active. Another 18% or so got no clear call; they are omitted. No stated cut-off is given here; in the data, active means normalized growth mostly below about 0.91 (no sharp cut-off); inconclusive means no clear call, values can overlap the other calls; inactive means mostly above about 0.92. The list shows a part of the results.

Experiment: chemical genetic growth profiling, strain panel (AID 1159580);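 further: tested at 20 µM; growth read once vehicle control cultures reached saturation at 30 °C; 1 = growth at the plate median or of vehicle wells; lower values mean less growth of the strain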
Conditions: S. cerevisiae deletion strains, growth OD
[1] = locus YAR019C, strain CDC15, hits give low values
[2] = locus YBL105C, strain PKC1, hits give low values
[3] = locus YBR135W, strain CKS1, hits give low values
[4] = locus YBR136W, strain MEC1, hits give low values
[5] = locus YBR160W, strain CDC28, hits give low values
[6] = locus YDL017W, strain CDC7, hits give low values
[7] = locus YDL028C, strain MPS1, hits give low values
[8] = locus YDL101C, strain DUN1, hits give low values
[9] = locus YDL108W, strain KIN28, hits give low values
[10] = locus YDL132W, strain cdc53, hits give low values
[11] = locus YDL214C, strain PRR2, hits give low values
[12] = locus YDR052C, strain DBF4, hits give low values
[13] = locus YDR054C, strain cdc34, hits give low values
[14] = locus YDR226W, strain ADK1, hits give low values
[15] = locus YDR477W, strain SNF1, hits give low values
[16] = locus YER123W, strain YCK3, hits give low values
[17] = locus YER133W, strain GLC7, hits give low values
[18] = locus YFL009W, strain cdc4, hits give low values
[19] = locus YFL029C, strain CAK1, hits give low values
[20] = locus YFR003C, strain YPI1, hits give low values
[21] = locus YFR019W, strain FAB1, hits give low values
[22] = locus YFR028C, strain CDC14, hits give low values
[23] = locus YGR040W, strain KSS1, hits give low values
[24] = locus YGR052W, strain FMP48, hits give low values
[25] = locus YGR092W, strain DBF2, hits give low values
[26] = locus YHR030C, strain SLT2, hits give low values
[27] = locus YHR079C, strain IRE1, hits give low values
[28] = locus YHR082C, strain KSP1, hits give low values
[29] = locus YHR205W, strain SCH9, hits give low values
[30] = locus YIL147C, strain SLN1, hits give low values
[31] = locus YJL095W, strain BCK1, hits give low values
[32] = locus YJL128C, strain PBS2, hits give low values
[33] = locus YJL157C, strain FAR1, hits give low values
[34] = locus YJR016C, strain ILV3, hits give low values
[35] = locus YJR066W, strain TOR1 (second series), hits give low values
[36] = locus YJR066W, strain TOR1, hits give low values
[37] = locus YKL048C, strain ELM1, hits give low values
[38] = locus YKL067W, strain YNK1, hits give low values
[39] = locus YKL101W, strain HSL1, hits give low values
[40] = locus YKL193C, strain SDS22, hits give low values
[41] = locus YKL203C, strain TOR2, hits give low values
[42] = locus YLR113W, strain HOG1, hits give low values
[43] = locus YLR133W, strain CKI1, hits give low values
[44] = locus YLR403W, strain SFP1, hits give low values
[45] = locus YML070W, strain DAK1, hits give low values
[46] = locus YMR001C, strain CDC5, hits give low values
[47] = locus YMR205C, strain PFK2 (second series), hits give low values
[48] = locus YMR277W, strain FCP1, hits give low values
[49] = locus YNL006W, strain LST8, hits give low values
[50] = locus YNL020C, strain ARK1, hits give low values
[51] = locus YNL161W, strain CBK1, hits give low values
[52] = locus YNL183C, strain NPR1, hits give low values
[53] = locus YNL207W, strain RIO2, hits give low values
[54] = locus YNL222W, strain SSU72, hits give low values
[55] = locus YNL307C, strain MCK1 (second series), hits give low values
[56] = locus YOL078W, strain AVO1, hits give low values
[57] = locus YOL136C, strain PFK27, hits give low values
[58] = locus YOR061W, strain CKA2, hits give low values
[59] = locus YOR119C, strain RIO1, hits give low values
[60] = locus YOR231W, strain MKK1, hits give low values
[61] = locus YOR329C, strain SCD5, hits give low values
[62] = locus YPL031C, strain PHO85, hits give low values
[63] = locus YPL153C, strain RAD53, hits give low values
[64] = locus YPL204W, strain HRR25, hits give low values
[65] = locus YPL209C, strain IPL1, hits give low values
[66] = locus YPL256C, strain CLN2, hits give low values
[67] = locus YPR025C, strain CCL1, hits give low values
[68] = locus YPR106W, strain ISR1, hits give low values
[69] = locus YPR111W, strain DBF20, hits give low values
[70] = strain NNK1, hits give low values
[71] = strain TSCII, hits give low values

Measured: normalized growth

CC(C)(C)NC(=S)N/N=C\c1ccccc1O
inactive: [1] 0.954 | [2] 0.957 | [3] 0.958 | [4] 0.958 | [5] 0.947 | [6] 0.96 | [7] 0.951 | [8] 0.964 | [9] 0.947 | [10] 0.95 | [11] 0.924 | [12] 0.97 | [13] 0.943 | [14] 0.961 | [15] 0.876 | [16] 0.848 | [17] 0.882 | [18] 0.928 | [19] 0.947 | [20] 0.955 | [21] 0.95 | [22] 0.957 | [23] 0.875 | [24] 0.954 | [25] 0.692 | [26] 0.901 | [27] 0.806 | [28] 0.931 | [29] 0.972 | [30] 0.953 | [31] 0.941 | [32] 0.949 | [33] 0.891 | [34] 0.954 | [35] 0.878 | [36] 0.789 | [37] 0.947 | [38] 0.897 | [39] 0.917 | [40] 0.951 | [41] 0.968 | [42] 0.915 | [43] 0.926 | [44] 0.867 | [45] 0.902 | [46] 0.95 | [47] 0.941 | [48] 0.93 | [49] 0.945 | [50] 0.903 | [51] 0.955 | [52] 0.955 | [53] 0.954 | [54] 0.944 | [55] 0.841 | [56] 0.955 | [57] 0.904 | [58] 0.882 | [59] 0.909 | [60] 0.828 | [61] 0.959 | [62] 0.867 | [63] 0.865 | [64] 0.837 | [65] 0.941 | [66] 0.949 | [67] 0.954 | [68] 0.968 | [69] 0.949 | [70] 0.967 | [71] 0.94

CC(NC(=S)N/N=C\c1ccccc1O)c1ccccc1 (stereo not drawn)
active: [26] 0.772
inactive: [1] 0.984 | [2] 0.982 | [3] 0.971 | [4] 0.975 | [5] 0.974 | [6] 0.974 | [7] 0.981 | [8] 0.977 | [9] 0.969 | [10] 0.973 | [11] 0.973 | [12] 0.986 | [13] 0.951 | [14] 0.97 | [15] 0.927 | [16] 0.905 | [17] 0.953 | [18] 0.972 | [19] 0.974 | [20] 0.979 | [21] 0.99 | [22] 0.982 | [23] 0.944 | [24] 1.06 | [25] 0.897 | [27] 0.951 | [28] 1.03 | [29] 1.01 | [30] 0.985 | [31] 0.87 | [32] 0.986 | [33] 0.966 | [34] 0.977 | [35] 0.944 | [36] 0.943 | [37] 0.972 | [38] 0.992 | [39] 0.978 | [40] 0.976 | [41] 0.98 | [42] 0.966 | [43] 0.97 | [44] 0.939 | [45] 0.964 | [46] 0.979 | [47] 0.977 | [48] 0.971 | [49] 0.991 | [50] 0.964 | [51] 0.984 | [52] 0.896 | [53] 0.976 | [54] 0.974 | [55] 0.933 | [56] 0.978 | [57] 0.984 | [58] 0.959 | [59] 1.04 | [60] 0.981 | [61] 0.983 | [62] 0.927 | [63] 0.929 | [64] 0.922 | [65] 0.979 | [66] 0.944 | [67] 0.979 | [68] 0.992 | [69] 0.983 | [70] 0.992 | [71] 0.978

COc1ccccc1NC(=S)N/N=C\c1ccccc1O
inactive: [1] 0.962 | [2] 0.968 | [3] 0.967 | [4] 0.965 | [5] 0.967 | [6] 0.967 | [7] 0.96 | [8] 0.978 | [9] 0.954 | [10] 0.965 | [11] 0.941 | [12] 0.973 | [13] 0.957 | [14] 0.959 | [15] 0.938 | [16] 0.928 | [17] 0.942 | [18] 0.965 | [19] 0.953 | [20] 0.97 | [21] 0.976 | [22] 0.966 | [23] 0.939 | [24] 1.02 | [25] 0.891 | [26] 0.903 | [27] 0.956 | [28] 0.964 | [29] 0.98 | [30] 0.961 | [31] 0.978 | [32] 0.957 | [33] 0.951 | [34] 0.979 | [35] 0.903 | [36] 0.942 | [37] 0.962 | [38] 0.955 | [39] 0.948 | [40] 0.964 | [41] 0.971 | [42] 0.955 | [43] 0.942 | [44] 0.916 | [45] 0.973 | [46] 0.958 | [47] 0.959 | [48] 0.966 | [49] 0.97 | [50] 0.955 | [51] 0.967 | [52] 0.975 | [53] 0.97 | [54] 0.967 | [55] 0.949 | [56] 0.968 | [57] 0.967 | [58] 0.931 | [59] 0.941 | [60] 0.967 | [61] 0.969 | [62] 0.93 | [63] 0.937 | [64] 0.941 | [65] 0.967 | [66] 0.929 | [67] 0.968 | [68] 0.969 | [69] 0.978 | [70] 0.986 | [71] 0.969
